The nature of test [1]: ATG_M_32_CIS: Attagene CIS-FACTORIAL HepG2 Assay for M32 Transcription Factor (Internal Marker) (AID 2282949).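 Note: background control marker of the multiplexed CIS panel rather than a real target.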 Conditions: HepG2 Attagene cis-factorial M32 reporter, mRNA; actives raise or lower the signal. The procedure, abridged:
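Following 24 h chemical exposure of HepG2 cells transiently expressing cis-promoter reporter constructs, reporter transcript levels were determined by RT-PCR with fluorescent labelling and capillary electrophoresis, then fitted bidirectionally against DMSO.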

A short description of test [2]: ATG_M_06_CIS: Attagene CIS-FACTORIAL HepG2 Assay for M06 Transcription Factor (Internal Marker) (AID 2282950). Conditions: HepG2 Attagene CIS-FACTORIAL M06 internal marker reporter; actives raise or lower the signal. A digest of the protocol: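 Internal background marker within multiplexed cis-reporter HepG2 system. Cells transiently transfected, dosed 24 h; reporter mRNA measured by RT-PCR, HpaI digestion and capillary electrophoresis. Bidirectional fit relative to DMSO.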

Test [3] addresses Hypoxia-inducible factor 1-alpha (Homo sapiens) (UniProt Q16665). The test is described as follows: ATG_HIF1a_CIS: Attagene CIS-FACTORIAL HepG2 Assay for human Hypoxia Inducible Factor 1 (HIF1A) (AID 2282951). The note with it: HepG2 Attagene cis-factorial HIF1a reporter transcription; actives raise or lower the signal. The procedure, abridged: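 Measures endogenous transcription-factor activity through cis-regulated reporter mRNA in HepG2. Cells dosed 24 h; transcripts quantified by RT-PCR with 6-FAM-labelled products separated by capillary electrophoresis; DMSO serves as negative control.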

Test [4] has as its target Hepatocyte nuclear factor 6 (Homo sapiens) (UniProt Q9UBC0). The test is described as follows: ATG_HNF6_CIS: Attagene CIS-FACTORIAL HepG2 Assay for human Hepatocyte Nuclear Factor 6 (HNF6) (AID 2282952). Conditions: HepG2 Attagene cis-factorial HNF6 reporter transcription; actives raise or lower the signal. The procedure, abridged:
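HepG2, transient MRTU transfection (cis promoters); 24 h chemical exposure; total RNA → oligo(dT) RT → PCR → 6-FAM labelling → HpaI cut → CE; bidirectional fit vs DMSO.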

For test [5], the target named is Heat shock factor protein 1 (Homo sapiens) (UniProt Q00613). The experiment in a line: ATG_HSE_CIS: Attagene CIS-FACTORIAL HepG2 Assay for human Heat Shock Transcription Factor 1 (HSE) (AID 2282953). Conditions: HepG2 HSE cis-reporter, Attagene RNA transcription; actives raise or lower the signal. The procedure, abridged: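 HepG2 cells transfected with cis-promoter reporter units sensing endogenous transcription factor activity; reporter mRNA quantified 24 h post-dose by RT-PCR and capillary electrophoresis of 6-FAM-labelled products. Bidirectional fitting against DMSO.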
Heat shock factor protein 1 (Homo sapiens), sequence (Q00613 whole entry, looked up): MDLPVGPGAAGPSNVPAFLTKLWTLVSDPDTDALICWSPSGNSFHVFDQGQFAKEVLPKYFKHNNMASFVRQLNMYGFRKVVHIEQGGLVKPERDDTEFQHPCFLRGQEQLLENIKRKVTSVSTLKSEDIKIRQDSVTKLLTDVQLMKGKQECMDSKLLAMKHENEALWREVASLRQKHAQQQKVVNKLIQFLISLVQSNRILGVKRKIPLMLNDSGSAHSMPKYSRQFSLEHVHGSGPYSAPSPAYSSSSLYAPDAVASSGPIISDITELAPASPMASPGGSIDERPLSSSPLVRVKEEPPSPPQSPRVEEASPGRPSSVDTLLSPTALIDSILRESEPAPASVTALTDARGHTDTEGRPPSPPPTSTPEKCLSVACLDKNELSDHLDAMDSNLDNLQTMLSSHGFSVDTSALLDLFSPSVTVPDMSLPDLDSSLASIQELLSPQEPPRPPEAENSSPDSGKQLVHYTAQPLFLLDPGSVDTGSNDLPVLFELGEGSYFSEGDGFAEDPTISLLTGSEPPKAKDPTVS

Test [6] in a line: ATG_MRE_CIS: Attagene CIS-FACTORIAL HepG2 Assay for human Metal Responsive Element (MRE) (AID 2282954). Conditions: HepG2 MRE cis-reporter transcription, Attagene multiplex; actives raise or lower the signal. The procedure, abridged: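 HepG2 cells transiently transfected with multiple cis-element reporter units measure endogenous MTF1-driven transcription. After 24 h compound exposure, reporter mRNA is quantified by RT-PCR with 6-FAM labelling, HpaI digestion and capillary electrophoresis; bidirectional fits versus DMSO.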

Test [7] in a line: ATG_PBREM_CIS: Attagene CIS-FACTORIAL HepG2 Assay for human Phenobarbital-responsive Enhancer Module (PBREM) (AID 2282955). The note with it: HepG2 PBREM cis-reporter, Attagene multiplexed transcription; actives raise or lower the signal. The procedure, abridged:
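Fluorescence of labelled reporter cDNA fragments, resolved by capillary electrophoresis, gives mRNA induction in transfected HepG2 cells treated for 24 h; DMSO serves as negative control and baseline.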

Test [8] deals with Paired box protein Pax-6 (Homo sapiens) (UniProt P26367). The experiment in a line: ATG_Pax6_CIS: Attagene CIS-FACTORIAL HepG2 Assay for human Paired Box 6 (PAX6) (AID 2282956). Conditions: HepG2 CIS-FACTORIAL PAX6 reporter transcription, RNA readout; actives raise or lower the signal. The procedure, abridged:
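After twenty-four hours of chemical exposure, transfected HepG2 cells are harvested for RNA. Cis-promoter reporter transcripts are amplified, fluorescently labelled and sized by capillary electrophoresis, with gain and loss of signal scored against DMSO.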

A short description of test [9]: ATG_PXRE_CIS: Attagene CIS-FACTORIAL HepG2 Assay for human Pregnane X Receptor Element (PXRE) (AID 2282957). Conditions: HepG2 Attagene CIS-FACTORIAL PXRE reporter, mRNA; actives raise or lower the signal. A digest of the protocol:
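Transfect HepG2 with MRTUs (cis promoter elements); dose chemical, incubate 24 h; isolate RNA, RT with oligo(dT), PCR, 6-FAM label, HpaI cut, CE. Gain/loss fit vs DMSO.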

Test [10] in a line: ATG_PPRE_CIS: Attagene CIS-FACTORIAL HepG2 Assay for human Peroxisome Proliferator-activated Response Element (PPRE) (AID 2282958). Conditions: HepG2 PPRE cis-element reporter, Attagene transcription factor profiling; actives raise or lower the signal. The procedure, abridged: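 Cells are first transfected transiently with the multiplexed reporter library, then dosed for 24 h. Total RNA is reverse-transcribed, amplified, fluorescently end-labeled and HpaI-cut before capillary electrophoresis; activity is fitted bidirectionally against DMSO controls.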

A short description of test [11]: ATG_RORE_CIS: Attagene CIS-FACTORIAL HepG2 Assay for human RAR-related Orphan Receptor Element (RORE) (AID 2282959). The note with it: HepG2 Attagene cis-factorial RORE reporter, mRNA; actives raise or lower the signal. The procedure, abridged:
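Cells were HepG2 carrying transfected cis-regulated reporter constructs, dosed for 24 hours. Total RNA was reverse-transcribed and reporter cDNA amplified, fluorescently labeled and sized by capillary electrophoresis. Activity was fitted bidirectionally relative to DMSO.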

Test [12] can be described thus: ATG_Sox_CIS: Attagene CIS-FACTORIAL HepG2 Assay for human SRY-box transcription factor (SOX) (AID 2282960). Conditions: HepG2 Attagene cis-factorial SOX reporter, mRNA; actives raise or lower the signal. A digest of the protocol:
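Transient MRTU transfection of HepG2; 24 h compound incubation; TriZol RNA, oligo(dT) RT, PCR, 6-FAM primer extension, HpaI cut, CE. Bidirectional fit, DMSO = baseline.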

Test [13] deals with Transcription factor Sp1 (Homo sapiens) (UniProt P08047). The test is described as follows: ATG_Sp1_CIS: Attagene CIS-FACTORIAL HepG2 Assay for human Specificity Protein 1 (Sp1) (AID 2282961). Conditions: HepG2 Sp1 cis-reporter transcription, actives raise or lower the signal. The procedure, abridged:
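Endogenous Sp1 activity was gauged in human liver HepG2 cells bearing transfected reporter units under a cis-regulating promoter. After 24 h dosing, reporter mRNA was quantified by RT-PCR with capillary electrophoresis, and activity fitted bidirectionally versus DMSO.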

Test [14] is described as follows: ATG_SREBP_CIS: Attagene CIS-FACTORIAL HepG2 Assay for human Sterol Regulatory Element Binding (SREBP) (AID 2282962). The note with it: HepG2 Attagene cis-factorial SREBP reporter, mRNA; actives raise or lower the signal. A digest of the protocol: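 Twenty-four hours after chemical dosing of transfected HepG2 cultures, reporter RNA was converted to cDNA, amplified, end-labelled with 6-FAM and resolved by capillary electrophoresis. Responses were fitted relative to DMSO.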

Test [15] deals with Signal transducer and activator of transcription 3 (Homo sapiens) (UniProt P40763). The experiment in a line: ATG_STAT3_CIS: Attagene CIS-FACTORIAL HepG2 Assay for human Signal Transducer and Activator of Transcription 3 (STAT3) (AID 2282963). Conditions: HepG2, Attagene cis-factorial STAT3 reporter transcription; actives raise or lower the signal. The procedure, abridged: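 HepG2 cells transiently transfected with cis-element-driven multiple reporter transcription units; after 24 h chemical exposure, reporter mRNA measured by RT-PCR, 6-FAM primer-extension labelling, HpaI digestion and capillary electrophoresis. Bidirectional fitting versus DMSO baseline.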
Signal transducer and activator of transcription 3 (Homo sapiens), sequence (P40763 whole entry, looked up): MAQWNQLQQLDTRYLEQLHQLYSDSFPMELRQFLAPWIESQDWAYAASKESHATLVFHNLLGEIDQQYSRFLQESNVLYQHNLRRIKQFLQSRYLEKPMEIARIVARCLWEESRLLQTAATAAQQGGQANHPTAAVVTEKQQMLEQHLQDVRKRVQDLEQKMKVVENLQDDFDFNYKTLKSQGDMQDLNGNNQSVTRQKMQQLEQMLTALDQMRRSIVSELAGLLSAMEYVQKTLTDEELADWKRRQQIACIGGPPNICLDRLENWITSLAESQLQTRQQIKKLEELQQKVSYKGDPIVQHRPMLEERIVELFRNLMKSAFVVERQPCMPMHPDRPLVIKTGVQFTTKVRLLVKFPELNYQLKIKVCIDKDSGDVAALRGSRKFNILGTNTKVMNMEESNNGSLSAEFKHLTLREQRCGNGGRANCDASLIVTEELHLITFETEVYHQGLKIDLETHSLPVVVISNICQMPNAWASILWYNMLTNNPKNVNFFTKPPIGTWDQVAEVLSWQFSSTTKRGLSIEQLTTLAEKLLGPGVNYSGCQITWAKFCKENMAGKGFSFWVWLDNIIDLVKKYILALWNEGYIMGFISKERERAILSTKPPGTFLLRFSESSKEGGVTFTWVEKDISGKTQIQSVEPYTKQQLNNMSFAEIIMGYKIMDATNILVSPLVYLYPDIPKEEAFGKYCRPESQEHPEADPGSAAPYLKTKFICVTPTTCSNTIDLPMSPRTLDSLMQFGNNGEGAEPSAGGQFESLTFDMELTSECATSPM

The nature of test [16]: ATG_TA_CIS: Attagene CIS-FACTORIAL HepG2 Assay for human TA Basal Promoter (AID 2282964). Conditions: HepG2 Attagene CIS-factorial TA basal promoter reporter; actives raise or lower the signal. The procedure, abridged:
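HepG2 cells transiently transfected with multiple reporter units under cis promoter elements, reporting endogenous transcription factor activity; this endpoint tracks the TA basal promoter as background control. Reporter mRNA after 24 h dosing measured by RT-PCR/capillary electrophoresis; bidirectional fits versus DMSO.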

The nature of test [17]: ATG_TCF_b_cat_CIS: Attagene CIS-FACTORIAL HepG2 Assay for human T-Cell-Factor with beta-catenin (TCF/b-cat) (AID 2282965). The note with it: HepG2 TCF/beta-catenin cis-reporter transcription, actives raise or lower the signal. A digest of the protocol: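 Using capillary electrophoresis as the read-out, labelled reporter cDNA fragments from transiently transfected HepG2 were sized and quantified. Exposure lasted 24 hours; activity in either direction was referenced to DMSO.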

Test [18] can be described thus: ATG_TAL_CIS: Attagene CIS-FACTORIAL HepG2 Assay for human TAL Basal Promoter (AID 2282966).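 Note: background control endpoint measuring basal TAL promoter reporter mRNA not a specific factor.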 Conditions: HepG2 Attagene cis-factorial TAL promoter reporter; actives raise or lower the signal. The procedure, abridged:
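Fluorescence of labelled reporter cDNA fragments, resolved by capillary electrophoresis, gave the readout. Human HepG2 liver cells carried transiently transfected cis-element reporter units and were treated for 24 hours; activity was fitted bidirectionally against DMSO.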

Test [19] in a line: ATG_TGFb_CIS: Attagene CIS-FACTORIAL HepG2 Assay for human Transforming Growth Factor (TGF) (AID 2282967). The note with it: HepG2 Attagene CIS TGFb reporter, mRNA transcription; actives raise or lower the signal. A digest of the protocol: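 HepG2 cells transiently transfected with cis-promoter-driven multiple reporter units measure endogenous TF activity; reporter mRNA quantified at 24 h by RT-PCR, FAM labeling, HpaI digestion and capillary electrophoresis. Bidirectional fit vs DMSO.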

The nature of test [20]: ATG_VDRE_CIS: Attagene CIS-FACTORIAL HepG2 Assay for human Vitamin D Receptor Element (VDRE) (AID 2282968). Conditions: HepG2 VDRE cis-reporter transcription, actives raise or lower the signal. The procedure, abridged: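 HepG2 cells transiently transfected with cis-element reporter units, dosed 24 h; reporter mRNA measured by RT-PCR, 6-FAM labeling, HpaI digestion and capillary electrophoresis. Activity fitted bidirectionally against DMSO baseline.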

Active and inactive are the calls of the source. Rule for the calls: active = hit-call score of the fitted dose curve at least 0.9, where 1 is the maximum; inactive = score below 0.9.

Hypoxia-inducible factor 1-alpha (Homo sapiens), sequence (Q16665 whole entry, looked up): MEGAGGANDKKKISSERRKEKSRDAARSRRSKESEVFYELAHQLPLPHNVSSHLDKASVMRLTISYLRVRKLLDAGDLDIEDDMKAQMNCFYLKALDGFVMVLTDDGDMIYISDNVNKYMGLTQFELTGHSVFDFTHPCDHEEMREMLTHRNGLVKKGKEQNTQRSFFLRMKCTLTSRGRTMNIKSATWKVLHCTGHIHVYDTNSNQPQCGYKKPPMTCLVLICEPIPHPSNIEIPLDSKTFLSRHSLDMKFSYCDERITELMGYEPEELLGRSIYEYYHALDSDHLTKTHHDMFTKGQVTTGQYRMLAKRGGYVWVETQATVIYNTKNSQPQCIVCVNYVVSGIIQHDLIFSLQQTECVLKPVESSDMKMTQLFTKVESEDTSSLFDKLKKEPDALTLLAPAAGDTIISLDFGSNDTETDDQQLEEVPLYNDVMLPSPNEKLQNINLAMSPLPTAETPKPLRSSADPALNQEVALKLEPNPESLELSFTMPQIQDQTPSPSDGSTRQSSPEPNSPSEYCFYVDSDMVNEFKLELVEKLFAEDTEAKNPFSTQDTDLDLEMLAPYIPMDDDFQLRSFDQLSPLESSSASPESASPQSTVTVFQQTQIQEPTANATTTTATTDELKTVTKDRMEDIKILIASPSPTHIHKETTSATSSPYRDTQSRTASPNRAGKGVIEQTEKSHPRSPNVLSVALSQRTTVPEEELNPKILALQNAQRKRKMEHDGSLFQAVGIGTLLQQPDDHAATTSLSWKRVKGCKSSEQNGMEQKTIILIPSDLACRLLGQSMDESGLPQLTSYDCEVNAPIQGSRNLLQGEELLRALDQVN
Transcription factor Sp1 (Homo sapiens), sequence (P08047 whole entry, looked up): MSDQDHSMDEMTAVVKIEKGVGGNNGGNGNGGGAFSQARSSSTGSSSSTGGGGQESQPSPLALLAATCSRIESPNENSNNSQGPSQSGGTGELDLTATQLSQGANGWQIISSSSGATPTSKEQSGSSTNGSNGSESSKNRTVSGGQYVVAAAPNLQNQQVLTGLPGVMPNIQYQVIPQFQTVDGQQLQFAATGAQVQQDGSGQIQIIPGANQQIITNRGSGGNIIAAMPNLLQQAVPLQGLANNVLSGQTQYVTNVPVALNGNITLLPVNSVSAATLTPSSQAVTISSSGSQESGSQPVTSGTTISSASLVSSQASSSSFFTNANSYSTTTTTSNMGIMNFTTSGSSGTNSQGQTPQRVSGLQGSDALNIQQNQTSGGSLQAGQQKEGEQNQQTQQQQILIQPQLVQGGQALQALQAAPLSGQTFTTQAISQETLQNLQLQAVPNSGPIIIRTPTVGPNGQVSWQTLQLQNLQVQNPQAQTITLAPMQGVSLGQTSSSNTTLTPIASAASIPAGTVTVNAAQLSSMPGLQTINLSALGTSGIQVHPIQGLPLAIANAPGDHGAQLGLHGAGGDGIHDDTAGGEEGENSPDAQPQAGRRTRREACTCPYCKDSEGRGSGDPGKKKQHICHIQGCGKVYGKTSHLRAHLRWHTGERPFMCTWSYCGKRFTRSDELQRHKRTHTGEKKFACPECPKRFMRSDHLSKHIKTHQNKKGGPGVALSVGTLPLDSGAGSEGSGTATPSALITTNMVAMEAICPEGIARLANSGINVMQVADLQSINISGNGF
Paired box protein Pax-6 (Homo sapiens), sequence (P26367 whole entry, looked up): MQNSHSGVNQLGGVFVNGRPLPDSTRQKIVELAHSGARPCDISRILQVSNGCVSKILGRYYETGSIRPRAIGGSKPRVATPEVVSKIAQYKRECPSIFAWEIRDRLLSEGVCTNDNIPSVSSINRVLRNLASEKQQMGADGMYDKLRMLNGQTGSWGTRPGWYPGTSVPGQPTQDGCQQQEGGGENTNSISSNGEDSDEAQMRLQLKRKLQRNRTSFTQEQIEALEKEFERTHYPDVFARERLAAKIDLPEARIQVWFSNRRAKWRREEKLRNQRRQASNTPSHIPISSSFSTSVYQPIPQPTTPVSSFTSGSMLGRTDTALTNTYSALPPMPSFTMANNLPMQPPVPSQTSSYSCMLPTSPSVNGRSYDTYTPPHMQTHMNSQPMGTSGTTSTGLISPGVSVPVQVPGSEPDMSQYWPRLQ
Hepatocyte nuclear factor 6 (Homo sapiens), sequence (Q9UBC0 whole entry, looked up): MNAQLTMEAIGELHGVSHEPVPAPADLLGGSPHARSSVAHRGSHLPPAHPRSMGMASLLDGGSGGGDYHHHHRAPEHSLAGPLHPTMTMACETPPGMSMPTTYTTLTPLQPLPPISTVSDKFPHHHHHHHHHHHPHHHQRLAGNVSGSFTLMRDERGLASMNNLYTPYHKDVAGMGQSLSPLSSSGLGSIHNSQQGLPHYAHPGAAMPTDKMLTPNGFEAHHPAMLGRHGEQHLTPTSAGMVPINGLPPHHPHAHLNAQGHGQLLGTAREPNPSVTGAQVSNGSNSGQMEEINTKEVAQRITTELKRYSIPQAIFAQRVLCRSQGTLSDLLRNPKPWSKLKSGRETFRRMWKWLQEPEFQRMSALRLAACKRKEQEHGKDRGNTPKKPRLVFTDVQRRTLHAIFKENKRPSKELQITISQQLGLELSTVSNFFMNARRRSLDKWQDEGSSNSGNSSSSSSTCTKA

With `O=P(O)(O)CCC(F)(F)C(F)(F)C(F)(F)C(F)(F)C(F)(F)C(F)(F)C(F)(F)C(F)(F)F`, the result in test [1], in [2], in test [3], in test [4], in test [5] and in test [6] was inactive. Besides, the outcome in test [7], in test [8], in test [9], in test [10], in test [11] and in test [12] was inactive. The compound was classed as inactive in [13], in test [14], in [15], in test [16], in [17] and in [18]. The call in [19] and in test [20] was inactive.
With `O=S(=O)(c1ccc(OCc2ccccc2)cc1)c1ccccc1O`, the compound was classed as inactive in [1], in test [2], in [11], in [12], in test [15] and in [16]. The compound was called inactive in test [18] and in test [19]. Moreover, the AC50 – broadly, the concentration at which the activity in the assay is half-maximal – is 33.4 µM (active) in [3]; 61.3 µM (active) in test [4]; 44.2 µM (active) in [5]; 40.9 µM (active) in test [6]; 24.1 µM (active) in test [7]; 33.4 µM (active) in test [8]. Besides, the concentration at half-maximal activity (AC50) in test [9] is 7.94 µM (active); in [10], 0.156 µM (active); in test [13], 30.6 µM (active); in [14] it was 22.7 µM (active); in test [17], 54.4 µM (active); in test [20], 8.61 µM (active).
Take `CCC(C)c1nccnc1OC` (stereo not given): the compound was classed as inactive in [1], in test [2], in test [3], in test [4], in [5] and in test [6]. The result in test [7], in test [8], in test [9], in test [10], in [11] and in test [12] was inactive. In addition, the outcome in [13], in test [14], in test [15], in [16], in test [17] and in [18] was inactive. Moreover, the call in test [19] and in test [20] was inactive.

For the origin of these results see PubChem BioAssay (EPA / NIEHS).
